Assay [1] can be described thus: qHTS assay to identify small molecule agonists of the hypoxia (HIF-1) signaling pathway - cell viability counter screen (AID 1224844; calls by dose curve; further: nearly all actives have a fitted effect of over 50% in size; further: potency means the concentration at half of the fitted maximal effect). Put shortly: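 Tox21 10K compounds were added to HRE-bla ME-180 cells (0.5% dialyzed FBS) and incubated 17 hrs at 37C; ATP-based CellTiter-Glo luminescence then reported cell viability in the same wells.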
Assay [2] in a line: qHTS assay to identify small molecule agonists of H2AX (AID 1224845; active means well fitted activation curve with a large enough effect in the signal ratio in the repeat runs, not every such curve was filed as active; the % refers to the signal ratio; further: potency means the concentration at half of the fitted maximal effect). Put shortly:
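Wild-type CHO-K1 cells, plated overnight, exposed 3hr at 37C to 15 concentrations (0.76% DMSO final). Lysed, then HTRF anti-pH2AX (S139) cryptate and anti-H2AX-d2 antibodies, 24 hr room temperature; 665/620 nm emission read.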

A short description of assay [3]: qHTS assay to identify small molecule agonists of the hypoxia (HIF-1) signaling pathway (AID 1224846; active means well fitted activation curve with a large enough effect in the signal ratio in the repeat runs, not every such curve was filed as active; the % refers to the signal ratio). Put shortly:
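Steps: seed ME-180 HRE-bla cells (2,000/well, 0.5% dialyzed FBS); incubate 5 hrs at 37C; pin-transfer compounds or DMSO; incubate 17 hrs; add LiveBLAzer B/G substrate CCF4-AM; measure reporter activation by FRET.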

A short description of assay [4]: qHTS assay to identify small molecule agonists of H2AX - cell viability counter screen (AID 1224847; calls by dose curve; further: nearly all actives have a fitted effect of over 30% in size; further: potency means the concentration at half of the fitted maximal effect; on activity change, negative = cytotoxicity: top concentration of the series differs between compounds). A digest of the protocol:
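Cells plated first: CHO-K1, 1000 per well in 10% FBS medium, incubated overnight at 37C. Then 15-point compound titration added (final DMSO 0.76%) for 3 hr. Finally CellTiter-Glo added and luminescence read.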

Assay [5] can be described thus: qHTS RealTime-Glo MT Cell Viability Assay in HepG2 cells - 24 hour (AID 1224867). Further: nearly all actives have a fitted effect of over 50% in size. Further: potency means the concentration at half of the fitted maximal effect. Put shortly: (§1)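 Cells + NanoLuc/prosubstrate dispensed (600 cells/well) → 5 h at 37 C/5% CO2 → compounds in DMSO transferred → 40 h incubation at 37 C, luminescence read at 0, 8, 16, 24, 32, 40 h.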
Assay [6] in a line: qHTS RealTime-Glo MT Cell Viability Assay in HEK293 cells - 32 hour (AID 1224868). Further: nearly all actives have a fitted effect of over 50% in size. Further: potency means the concentration at half of the fitted maximal effect. Put shortly: (§2)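 Tox21 10K qHTS, HEK293, 600 cells/well, RealTime-Glo reagent co-dispensed with cells; 5 h preincubation, compound by pintool, 37 C, luminescence at 0–40 h.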
The nature of assay [7]: A CellTox Green Cytotoxicity Assay to monitor cytotoxicity in HEK293 cells - 0 hour (AID 1224869). Further: nearly all actives have a fitted effect of over 50% in size. Put shortly: (§3)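 Cytotoxicity was tracked continuously in HEK293 cells by a DNA-binding dye excluded from viable cells. Compounds were transferred in DMSO 5 h after seeding; fluorescence was recorded at intervals up to 40 h.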
Assay [8] can be described thus: qHTS RealTime-Glo MT Cell Viability Assay in HepG2 cells - 40 hour (AID 1224870). Further: nearly all actives have a fitted effect of over 50% in size. Further: potency means the concentration at half of the fitted maximal effect. A digest of the protocol: (§4)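 HepG2 cells (600/well) mixed with RealTime-Glo MT reagent, settled 5 h at 37 C/5% CO2 before compound addition. Nonlytic NanoLuc luminescence from viable-cell prosubstrate reduction read repeatedly during 40 h treatment at 37 C.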
The nature of assay [9]: A CellTox Green Cytotoxicity Assay to monitor cytotoxicity in HEK293 cells - 40 hour (AID 1224871). Further: nearly all actives have a fitted effect of over 45% in size. Further: potency means the concentration at half of the fitted maximal effect. Put shortly:
as §3

Assay [10] in a line: qHTS RealTime-Glo MT Cell Viability Assay in HEK293 cells - 16 hour (AID 1224872). Further: nearly all actives have a fitted effect of over 50% in size. Further: potency means the concentration at half of the fitted maximal effect. On activity change, negative = cytotoxicity: top concentration of the series differs between compounds. Put shortly: as §2
A short description of assay [11]: qHTS RealTime-Glo MT Cell Viability Assay in HepG2 cells - 8 hour (AID 1224873). Further: nearly all actives have a fitted effect of over 55% in size. Further: potency means the concentration at half of the fitted maximal effect. Put shortly: as §4
A short description of assay [12]: qHTS RealTime-Glo MT Cell Viability Assay in HEK293 cells - 40 hour (AID 1224874). Further: nearly all actives have a fitted effect of over 50% in size. Further: potency means the concentration at half of the fitted maximal effect. The settings on record: RealTime-Glo luminescence; max response: active compounds read low. A digest of the protocol:
(§5)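 Nonlytic bioluminescent viability monitoring. HEK293 at 600 cells/well with reagent; 5 h settle; compound transfer by pintool; plates held at 37 C and read at set time points.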

Assay [13] can be described thus: A CellTox Green Cytotoxicity Assay to monitor cytotoxicity in HEK293 cells - 24 hour (AID 1224875). Further: nearly all actives have a fitted effect of over 45% in size. Further: potency means the concentration at half of the fitted maximal effect. Put shortly: as §3
Assay [14] is described as follows: qHTS RealTime-Glo MT Cell Viability Assay in HepG2 cells - 32 hour (AID 1224877). Further: nearly all actives have a fitted effect of over 55% in size. Further: potency means the concentration at half of the fitted maximal effect. A digest of the protocol:
as §1

Assay [15] is described as follows: A CellTox Green Cytotoxicity Assay to monitor cytotoxicity in HepG2 cells - 24 hour (AID 1224878). Further: nearly all actives have a fitted effect of over 45% in size. Further: potency means the concentration at half of the fitted maximal effect. A digest of the protocol:
(§6)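 Real-time, homogeneous cytotoxicity readout: dead-cell DNA staining by CellTox Green in HepG2 monolayers, fluorescence measured at timed intervals up to 40 h of continuous compound exposure.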

Assay [16] can be described thus: A CellTox Green Cytotoxicity Assay to monitor cytotoxicity in HepG2 cells - 40 hour (AID 1224879). Further: nearly all actives have a fitted effect of over 40% in size. Further: potency means the concentration at half of the fitted maximal effect. Put shortly: as §6
The nature of assay [17]: qHTS RealTime-Glo MT Cell Viability Assay in HEK293 cells - 0 hour (AID 1224880). Further: top concentration of the series differs between compounds; nearly all actives have a fitted effect of over 45% in size. Put shortly: as §5
Assay [18] in a line: A CellTox Green Cytotoxicity Assay to monitor cytotoxicity in HepG2 cells - 16 hour (AID 1224876). Further: nearly all actives have a fitted effect of over 45% in size. Further: potency means the concentration at half of the fitted maximal effect. A digest of the protocol:
as §6

The nature of assay [19]: qHTS assay to identify small molecule agonists of the estrogen related receptor (ERR) signaling pathway from Tox21 library (AID 1224849; calls by dose curve; further: nearly all actives have a fitted effect of over 15% in size). The note with it: ERR reporter cell line, ONE-Glo luciferase, 18 h; at 92.4 µM (top of the series) unless noted. A digest of the protocol:
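Agonist signal is luciferase luminescence from an ERR reporter cell line treated 18 h at 37 C with DMSO-dissolved compounds, read 30 min after ONE-Glo addition at room temperature.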

Assay [20] in a line: qHTS assay to identify small molecule antagonists of the estrogen related receptor (ERR) signaling pathway from Tox21 library (AID 1224848). Further: nearly all actives have a fitted effect of over 50% in size. Further: potency means the concentration at half of the fitted maximal effect. A digest of the protocol:
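ERR reporter cell line (from NTP) seeded 2,000 cells/well, rested 6 h at 37 C/5% CO2, then pin-dosed with compounds in DMSO. After 18 h at 37 C, ONE-Glo added; luminescence read after 30 min at room temperature.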

“And” between values parts separate entries of the source, which are not always exact repeats. Equal values may be shown once. A number with no mark means an inactive call. Inconclusive results are not listed. The source made the active and inactive calls. Unless noted, the call rests on the fitted dose curve; in most records, active means well fitted curve in the direction sought with a large enough effect in the repeat runs; inconclusive means weak or mixed curves; inactive means no such curve, though single readings can be large; an effect the other way counts as inactive or inconclusive.
On the % scale 0 is the no-effect control and ±100 the full control effect.

On to `CCCSP(=O)(OCC)SCCC`, for which the Potency result in assay [1], in [2], in assay [4], in assay [5], in assay [6] and in assay [7] was “inactive” throughout. Besides, the Potency result in assay [8], in assay [9], in assay [10], in [11], in assay [13] and in [14] was “inactive” in each case. In addition, the Potency result in [15], in assay [16] and in assay [17] was “inactive” in each case. Also, the result in assay [3] was inactive. For the same compound, the max response in assay [12] is -0.268%.
With `Oc1ccccc1Br`, the Potency entry in [1], in assay [2], in assay [4], in assay [6], in [7] and in assay [8] was “inactive” in each case. Moreover, the Potency entry in [9], in assay [10], in assay [13], in assay [18], in [14] and in assay [15] was “inactive” each time. Further, the Potency result in [16] and in [17] was “inactive” throughout. Also, in [3], the compound was classed as inactive. Besides, in assay [12], the max response was 3.02%.
For `CC(=O)c1ccc(-c2ccccc2)cc1`, the Potency entry in assay [1], in assay [2], in assay [4], in assay [5], in [6] and in [7] was “inactive” each time. Besides, the Potency result in [8], in assay [9], in assay [10], in assay [11], in assay [13] and in [18] was “inactive” each time. Besides, the Potency entry in [14], in assay [15], in [16] and in assay [17] was “inactive” each time. Besides, in [3], the result was inactive. Moreover, the max response in assay [12] was -11.1%.
For the compound `N#Cc1ccc(O)cc1`, the Potency entry in [1], in assay [2], in [4], in assay [5], in [6] and in assay [7] was “inactive” throughout. The Potency result in [8], in assay [10], in [11], in assay [13], in [18] and in assay [14] was “inactive” in each case. The Potency result in [15], in assay [16] and in [17] was “inactive” each time. Besides, the compound was called inactive in [3]. Besides, in assay [12], the max response is -7.33%.
Regarding `CN(C)[C@@H]1C(=O)C(C(N)=O)=C(O)[C@@]2(O)C(=O)C3=C(O)c4c(O)ccc(Cl)c4[C@@](C)(O)[C@H]3C[C@@H]12`, the Potency entry in assay [1], in [2], in [4], in [5], in assay [7] and in assay [8] was “inactive” in each case. For the same compound, the Potency entry in assay [9], in assay [10], in [11], in assay [13], in assay [18] and in assay [14] was “inactive” each time. Further, the Potency result in assay [15], in [16] and in [17] was “inactive” in each case. Besides, the compound was classed as inactive in [3].
For the compound `NC(=O)CCl`, the Potency result in assay [1], in assay [2], in assay [4], in assay [5], in [6] and in assay [7] was “inactive” in each case. The Potency entry in assay [8], in assay [9], in assay [10], in [11], in [13] and in assay [18] was “inactive” throughout. The Potency result in assay [14], in [15], in [16] and in [17] was “inactive” in each case. In addition, in assay [3], the outcome was inactive.
As to `C[CH2][Hg][N]1C(=O)C2C(C1=O)C1(Cl)C(Cl)=C(Cl)C2(Cl)C1(Cl)Cl` (centres undefined), the Potency was 2.33 µM (active) in [1]; 10.7 µM (active) in [2]; 13.5 µM (active) in [4]; 6.57 µM (active) in assay [5]; 2.33 µM (active) in assay [6]; 6.57 µM (active) in assay [8]. Besides, the Potency was 4.65 µM (active) in assay [9]; 2.61 µM (active) in assay [10]; 7.37 µM (active) in [11]; 2.08 µM (active) in [12]; 4.65 µM (active) in assay [13]; 6.57 µM (active) in [18]. The Potency in assay [14] is 6.57 µM (active); in assay [15], 7.37 µM (active); in [16] it was 6.57 µM (active). Further, the activity change, positive = activation in [19] was -76.3% [at 19 µM]. The cytotoxicity in assay [7] was -0.189% [at 15.8 µM]. The activity change, negative = cytotoxicity in [17] is -4.29% [at 15.8 µM].
As to `CCCCCCCCCCCCCCC(Br)C(=O)O` (centres undefined), the Potency in assay [1] was 49 µM (active); in assay [16], 17.4 µM (active). Further, the Potency result in assay [2], in assay [4], in assay [5], in [6], in [7] and in assay [8] was “inactive” each time. The Potency entry in assay [9], in assay [10], in [13], in [18], in assay [14] and in [17] was “inactive” in each case. Further, the max response in assay [12] was -7.18%.
With `CC(=O)C(Cl)(Cl)Cl`, the Potency result in [1], in assay [2], in [7], in assay [8], in [9] and in assay [11] was “inactive” each time. The Potency entry in assay [13], in assay [18], in assay [14], in [15] and in assay [16] was “inactive” each time. For the same compound, the Potency is 30.8 µM (active) in assay [4] and 5.9 µM (active) in [20]. Besides, in assay [19], the activity change, positive = activation is -67.8%.
`CC1(C)[C@H](C(=O)O[C@H](C#N)c2cccc(Oc3ccccc3)c2)[C@@H]1/C=C(\Cl)C(F)(F)F`: the Potency result in assay [1], in assay [2], in assay [4], in assay [6], in assay [7] and in assay [8] was “inactive” in each case. Besides, the Potency result in assay [9], in assay [11], in [13], in [18], in assay [14] and in assay [15] was “inactive” in each case. Besides, the Potency entry in assay [16] and in assay [17] was “inactive” each time. Further, the max response in [12] was -24.1%.
In the case of `Cc1cc(N=Nc2ccccc2C)ccc1N`, the Potency entry in assay [1], in assay [2], in [20], in assay [7], in assay [8] and in assay [14] was “inactive” throughout. Besides, the Potency entry in [15] and in assay [17] was “inactive” each time. The Potency in assay [4] was 113 µM (active) and 89.8 µM (active); in [6] it was 21.9 µM (active); in assay [10], 21.9 µM (active) and 19.5 µM (active); in assay [12], 21.9 µM (active); in assay [16] it was 21.9 µM (active) and 19.5 µM (active). Further, the activity change, positive = activation in [19] was 34.9% (active) and 43.7% (active).
Consider `O=[N+]([O-])c1cc(C(F)(F)F)c(Cl)c([N+](=O)[O-])c1Cl`, for which the Potency in assay [1] is 7.76 µM (active); in assay [2] it was 31.8 µM (active); in assay [20] it was 27.3 µM (active); in assay [5], 21.9 µM (active); in assay [6], 5.49 µM (active); in assay [8] it was 13.8 µM (active). For the same compound, the Potency is 6.16 µM (active) in [9]; 6.92 µM (active) in assay [10]; 4.9 µM (active) in [12]; 7.76 µM (active) in assay [13]; 49 µM (active) in [18]; 21.9 µM (active) in [14]. The results for the Potency in assay [15] and in assay [16] were 24.5 µM (active) and 19.5 µM (active), respectively. Further, the activity change, positive = activation in assay [19] was -73.4%. Further, the Potency entry in assay [7] and in [17] was “inactive” in each case.

The values are drawn from PubChem BioAssay (Tox21).
